In PubChem BioAssay (NCI):
About 79,000 compounds went through this panel and 15% of them were active in at least one assay; those are over-represented in the sample as a whole. Activity calls are given as the source filed them. Rule as the data show it: active = growth inhibition above about 70%; inactive = the rest.

Columns and labels:
[1] = NCI Yeast Anticancer Drug Screen. Data for the rad52 strain (AID 147);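 also: 0% = growth of vehicle-treated control cultures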; conditions: S. cerevisiae rad52 mutant growth inhibition, active compounds read high
Method in brief: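 Screen used a yeast mutant impaired in DNA repair. After compound exposure, growth was measured. Values reflect inhibition compared with vehicle-treated cells.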

[2] = NCI Yeast Anticancer Drug Screen. Data for the wt1 strain (AID 149);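 also: 0% = growth of vehicle-treated wt1 cultures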; conditions: S. cerevisiae wt1 strain (SPY 50644) growth inhibition, active compounds read high
Method in brief: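 The wt1 strain was treated with compounds, and growth was compared with vehicle-treated cultures to give inhibition.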

[3] = NCI Yeast Anticancer Drug Screen. Data for the rad50EPP+ strain (AID 151);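 also: 0% = growth of vehicle-treated control cultures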; conditions: S. cerevisiae rad50 mutant strain, active compounds read high
Method in brief: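 Exposing the rad50EPP+ strain to each compound, growth was compared with vehicle-only cultures to give inhibition.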

[4] = NCI Yeast Anticancer Drug Screen. Data for the mgt1 strain (AID 153); conditions: S. cerevisiae mgt1 mutant growth inhibition, active compounds read high
Method in brief: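 Genetically defined yeast (mgt1) treated with compound; inhibition of growth expressed against vehicle-treated controls.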

[5] = NCI Yeast Anticancer Drug Screen. Data for the rad50 strain (AID 155);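 also: 0% = growth of vehicle-only cultures of the same strain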; conditions: S. cerevisiae rad50 strain growth inhibition, active compounds read high
Method in brief: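 Cells are treated with compound, grown, and their growth is then scored against vehicle-only cultures of the same repair-deficient yeast strain.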

[6] = NCI Yeast Anticancer Drug Screen. Data for the mec2-1 strain (AID 157); conditions: S. cerevisiae mec2-1 strain, active compounds read high
Method in brief: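 Readout is yeast growth inhibition, normalised to vehicle-treated controls, in the mec2-1 strain exposed to compound.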

[7] = NCI Yeast Anticancer Drug Screen. Data for the rad14 strain (AID 159);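 also: 0% = growth of vehicle-treated control cultures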; conditions: S. cerevisiae rad14 strain growth inhibition, active compounds read high
Method in brief: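 Readout: yeast growth inhibition, referenced to vehicle-only cultures. Strain bears a defined alteration in DNA damage repair.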

[8] = NCI Yeast Anticancer Drug Screen. Data for the sgs1 mgt1 strain (AID 161);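 also: 0% = growth of cultures given vehicle only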; conditions: S. cerevisiae sgs1 mgt1 strain, active compounds read high
Method in brief: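 Compounds are added to genetically altered yeast, and growth is compared with cultures given vehicle alone to give percent inhibition.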

[9] = NCI Yeast Anticancer Drug Screen. Data for the CLN2oe strain (AID 163);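 also: 0% = growth of vehicle-only control cultures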; conditions: S. cerevisiae CLN2oe strain, active compounds read high
Method in brief: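 Values reflect how much compound exposure reduced yeast growth, referenced to vehicle-exposed cells. Assay organism is a strain with a defined genetic change affecting cell-cycle control.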

[10] = NCI Yeast Anticancer Drug Screen. Data for the cln2 rad14 strain (AID 165);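 also: 0% = growth equal to vehicle treated cultures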; conditions: S. cerevisiae cln2 rad14 strain, active compounds read high
Method in brief: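 Relative to vehicle controls, growth inhibition of compound-treated cln2 rad14 yeast was recorded.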

[11] = NCI Yeast Anticancer Drug Screen. Data for the bub3 strain (AID 167); conditions: S. cerevisiae bub3 mutant strain, active compounds read high
Method in brief: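 Part of a panel of yeast mutants defective in DNA damage repair or cell cycle regulation. Each strain is grown with compound, and inhibition is calculated relative to solvent-treated cultures.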

[12] = NCI Yeast Anticancer Drug Screen. Data for the wt2 strain (AID 169);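 also: 0% = growth of vehicle-treated yeast cultures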; conditions: S. cerevisiae wt2 strain growth inhibition, active compounds read high
Method in brief: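 Values express reduction in yeast growth under compound treatment, referenced to vehicle-treated cells.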

[13] = NCI Yeast Anticancer Drug Screen. Data for the mlh1 strain (AID 171);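 also: 0% = growth of vehicle-treated control cultures of the same strain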; conditions: S. cerevisiae mlh1 strain growth inhibition, active compounds read high
Method in brief: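 Steps: expose the defined-mutant yeast strain to compound; expose a parallel culture to vehicle; measure growth; express compound effect as inhibition relative to the vehicle culture.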

[14] = NCI Yeast Anticancer Drug Screen. Data for the sgs1 strain (AID 173);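 also: 0% = growth of vehicle-only control cultures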; conditions: S. cerevisiae sgs1 mutant, active compounds read high
Method in brief: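 Treat defined-mutant yeast with compound; measure growth; calculate inhibition relative to vehicle-treated cells.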

[15] = NCI Yeast Anticancer Drug Screen. Data for the mlh1 rad18 strain (AID 175); conditions: S. cerevisiae mlh1 rad18 strain growth inhibition, active compounds read high
Method in brief: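 Test agents were incubated with a yeast strain of defined genotype (DNA damage repair defect). Inhibition of growth was derived by comparison with vehicle-exposed cultures.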

[16] = NCI Yeast Anticancer Drug Screen. Data for the rad18 strain (AID 177); conditions: S. cerevisiae rad18 mutant growth inhibition, active compounds read high
Method in brief: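 A genetically defined yeast mutant impaired in DNA damage repair was treated with test compounds, then its growth was measured against cultures receiving vehicle alone.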

[17] = at 5.0 µM (retest, dose inferred, filed as 0.5)
[18] = at 50.0 µM (retest, dose inferred, filed as 5.0)

Measured: growth inhibition

COc1cccc(/C=C2\S/C(=N/Nc3nc(-c4ccc([N+](=O)[O-])cc4)cs3)NC2=O)c1O
inactive: [1]; at 1.2 µM 15% | [1]; at 3.7 µM 21% | [1]; at 11.0 µM 58% | [2]; at 1.2 µM -78% | [2]; at 3.7 µM 7% | [2]; at 11.0 µM 22% | [2]; at 33.0 µM 42% | [2]; at 100.0 µM 57% | [3]; at 1.2 µM 33% | [3]; at 3.7 µM 63% | [4]; at 1.2 µM 9% | [4]; at 3.7 µM 23% | [4]; at 11.0 µM 39% | [4]; at 33.0 µM 59% | [4]; at 100.0 µM 56% | [5]; at 1.2 µM 2% | [5]; at 3.7 µM 11% | [5]; [17] -1% | [5]; at 11.0 µM 43% | [6]; at 1.2 µM 1% | [6]; at 3.7 µM 12% | [6]; [17] -4% | [6]; at 11.0 µM 39% | [6]; [18] 52% | [7]; at 1.2 µM 0% | [7]; at 3.7 µM 3% | [7]; at 11.0 µM 6% | [7]; at 33.0 µM 20% | [7]; at 100.0 µM 43% | [8]; [17] 0% | [9]; at 1.2 µM 6% | [9]; at 3.7 µM 25% | [9]; at 11.0 µM 63% | [10]; [17] 33% | [11]; at 1.2 µM 7% | [11]; at 3.7 µM 33% | [11]; at 11.0 µM 62% | [12]; at 1.2 µM -2% | [12]; at 3.7 µM 23% | [13]; at 1.2 µM -1% | [13]; at 3.7 µM 6% | [13]; at 11.0 µM 30% | [13]; at 33.0 µM 63% | [14]; at 1.2 µM 5% | [14]; at 3.7 µM 19% | [14]; at 11.0 µM 50% | [15]; [17] 10% | [16]; at 1.2 µM 10% | [16]; at 3.7 µM 25%
active: [1]; at 33.0 µM 72% | [1]; at 100.0 µM 80% | [3]; at 11.0 µM 89% | [3]; at 33.0 µM 96% | [3]; at 100.0 µM 94% | [5]; at 33.0 µM 73% | [5]; [18] 84% | [5]; at 50.0 µM 97% | [5]; at 100.0 µM 80% | [6]; at 33.0 µM 79% | [6]; at 50.0 µM 94.2% | [6]; at 100.0 µM 83% | [8]; [18] 76% | [8]; at 50.0 µM 95.7% | [9]; at 33.0 µM 90% | [9]; at 100.0 µM 93% | [10]; [18] 85% | [10]; at 50.0 µM 76.7% | [11]; [17] 82% | [11]; at 33.0 µM 90% | [11]; [18] 97% | [11]; at 50.0 µM 97% | [11]; at 100.0 µM 94% | [12]; at 11.0 µM 76% | [12]; at 33.0 µM 94% | [12]; at 100.0 µM 92% | [13]; at 100.0 µM 74% | [14]; at 33.0 µM 77% | [14]; at 100.0 µM 76% | [15]; [18] 89% | [15]; at 50.0 µM 95.3% | [16]; at 11.0 µM 72% | [16]; at 33.0 µM 93% | [16]; at 100.0 µM 92%
